Experimental data reported in PubChem BioAssay AID504336 (NMMLSC, 2011).
“And” between values parts separate entries of the source, which are not always exact repeats. Equal values may be shown once.

Assay: TOR branch reporter RPL19A-GFP response – cell-based, S. cerevisiae, third cherry pick, flow cytometry, confirmation (AID 504336);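 note: median GFP fluorescence of all gated yeast cells by flow cytometry; ratio of well median fluorescence to plate mean of DMSO wells with DMSO = 100%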
Conditions: S. cerevisiae RPL19A-GFP strain, 3 h, at 10 µM, stronger effect = lower value;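 active = compounds whose GFP signal falls below 65% of the DMSO control level; inconclusive = fewer than 70 yeast cells counted in the well; inactive = the rest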

GFP response relative to DMSO, inactive:
CC(=O)Nn1cnc2c(c1=O)C1(CCCCC1)Cc1ccccc1-2 99.1%
C/C(=C\C(=O)c1ccc(C)cc1)Nc1cccc(O)c1 99.3%
Oc1ccc(Cl)c2cccnc12 98%
Cc1ccc(Nc2cc(=O)[nH]c(=O)[nH]2)cc1Cl 100%
CC(=O)C(Cl)C(=O)Nc1ccccc1 (centres undefined) 98.8%
C/C(=C\C(=O)c1ccccc1)Nc1ccc(O)cc1 100%
O=C(/C=C/Nc1cccc(O)c1)c1ccccc1 98.8%
Nc1ccc(O)c2c1C(=O)c1ccccc1C2=O 98.5%
CNc1cccc2c1C(=O)c1ccccc1C2=O 102%
O=C(O)c1ccc2cccc(O)c2n1 102%
C=CCNc1ncnc2ccc(Br)cc12 99.3%
COc1ccc(OC)c2c(=O)cc(C(=O)O)[nH]c12 92.3%
CS(=O)(=O)c1nc(-c2ccc(F)cc2)cc(C(F)(F)F)n1 97.8%
Nc1[nH]c(=O)nc(Nc2ccccc2)c1N=O 101%
Cc1nc(Nc2ccc(Cl)cc2)c(C#N)c(=O)[nH]1 102%
COCCNc1nc(N)c([N+](=O)[O-])c(Nc2ccc(F)cc2)n1 100%
COc1ccc(OC)c(N/C(C)=C/C(=O)c2ccccc2)c1 103%
Cn1cccc1C(=O)Nc1nc(-c2ccccn2)cs1 102%
Cc1ccc(C(=O)/C=C/Nc2cccc(O)c2)cc1 101%
O=C(Nc1ccccc1)O/N=C1\CCCCC1c1ccc([N+](=O)[O-])cc1[N+](=O)[O-] (centres undefined) 96.5%
O=C(O)c1ccc(C=NNC(=O)c2cccc3ccccc23)cc1 97.2%
CCC(C)Nc1nc(N)c([N+](=O)[O-])c(Nc2ccccc2OC)n1 (centres undefined) 105%
Cc1ccc(NC(=O)O/N=C2\CCCCC2c2ccc([N+](=O)[O-])cc2[N+](=O)[O-])cc1 (centres undefined) 102%
CCc1c(C)nc2c(OC)cccc2c1Cl 102%
COc1ccc(OC)c2c(C)cc(C)nc12 98.5%
CC(=O)C(CC(=O)N1CCCC1)C(=O)Nc1ccc(Cl)cc1 (centres undefined) 102%
Cc1cn2c(N)c(C=C3C=C(Cl)C(=O)C(Cl)=C3)c(=O)nc2s1 104%
Oc1ccc(F)c2cccnc12 101%
Cc1ccc(Nc2cc(=O)[nH]c(=O)[nH]2)cc1C 96.5%
NC(=O)COc1cccc2cccnc12 102%
COc1ccc(-c2cc(C(F)(F)F)nc(S(C)(=O)=O)n2)cc1OC 99.6% and 103%
CC1=CN2C(=N)/C(=C/c3ccco3)C(=O)N=C2S1 106%
COC1=C/C(=C/c2c(N)n3cc(C)sc3nc2=O)C=CC1=O 103%
COc1ccccc1Nc1nc(NCCO)nc(N)c1[N+](=O)[O-] 102%
O=C(O)CCS(=O)(=O)c1nc(-c2cccs2)cc(C(F)(F)F)n1 97%
Cc1ccc2c(Cl)cc(Cl)c(OCC(=O)O)c2n1 104%
Cn1c(NCCO)nc2c(c1=O)C1(CCCCC1)Cc1ccccc1-2 103%
C[n+]1cccc2cccc([O-])c21 98.3%
Cc1cc(C)c2ccc(N)nc2c1O 101%
